We go through two compounds from PubChem BioAssay AID1159580 (chemical genetic matrix, 2015).

This assay is described as follows: chemical genetic growth profiling, strain panel (AID 1159580).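 Further: tested at 20 µM; growth read once vehicle control cultures reached saturation at 30 °C; 1 = growth at the plate median or of vehicle wells.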 The following applies: S. cerevisiae deletion strains, growth OD.
Setting [1] is: locus YAL040C, strain CLN3, stronger effect = lower value.
Setting [2] is: locus YCL061C, strain MRC1 (second series), stronger effect = lower value.
The mark [3] stands for this setting: locus YDR363W, strain ESC2, stronger effect = lower value.
Setting [4] is: locus YER002W, strain NOP16, stronger effect = lower value.
The mark [5] stands for this setting: locus YNL153C, strain GIM3, stronger effect = lower value.
Where [6] appears, read: locus YNL175C, strain NOP13, stronger effect = lower value.
Where [7] appears, read: locus YNL197C, strain WHI3, stronger effect = lower value.
The mark [8] stands for this setting: locus YNL224C, strain SQS1, stronger effect = lower value.
Setting [9] is: locus YOR083W, strain WHI5 (second series), stronger effect = lower value.

The structures appear in SMILES notation. About 2,000 (36%) of roughly 5,500 compounds were called active. Inconclusive results (about 18%) are left out. The list shows a part of the results. Values without a mark were called inactive. No stated cut-off is given here; in the data, active means normalized growth mostly below about 0.91 (no sharp cut-off); inconclusive means no clear call, values can overlap the other calls; inactive means mostly above about 0.92.

`N[C@@H](Cc1cnc[nH]1)C(=O)O`: the normalized growth reads like this: (locus YAL013W, strain DEP1, stronger effect = lower value) 0.963; under setting [1], 0.939; under setting [2], 0.987; under setting [3], 0.979; under setting [4], 0.991; (locus YMR307W, strain GAS1, stronger effect = lower value) 0.986. For the same compound, the normalized growth (locus YNL128W, strain TEP1, stronger effect = lower value) is 0.978; the normalized growth under setting [5] was 1.01; the normalized growth under setting [6] was 0.989; the normalized growth under setting [7] is 0.988; the normalized growth under setting [8] was 0.996; the normalized growth under setting [9] was 1.03.
Turning to `O=Nc1c(-c2c(O)[nH]c3ccccc23)[nH]c2ccccc12`, the normalized growth was 0.529 (active) under setting [1]; 0.997 under setting [2]; 0.976 under setting [3]; 0.587 (active) under setting [4]; 0.985 (locus YGR078C, strain PAC10, stronger effect = lower value); 1.01 (locus YJR075W, strain HOC1, stronger effect = lower value). The normalized growth under setting [5] is 1; the normalized growth under setting [6] is 0.676 (active); the normalized growth under setting [7] is 0.869 (active); the normalized growth under setting [8] is 0.951; the normalized growth under setting [9] was 0.46 (active).
